# Experimental data from article PMC11062922 (Nature Chemical Biology, 2023).
# Like-named read-outs stand apart in the source and are kept apart here.
# Assays:
# Set-up in all cases: species or system human, MV4-11 + K-562 + COLO205 + SK-N-BE2 + OVCAR-8
# [1] = system: BUB1; conditions: read-out: apparent Kd, n = 1
# [2] = system: MAP4K5; conditions: read-out: apparent Kd, compound concentrations: 100 nM and 1000 nM (sheet 'Samples'), n = 1
# [3] = system: TAOK1; conditions: read-out: apparent Kd, compound concentrations: 100 nM and 1000 nM (sheet 'Samples'), n = 1
# [4] = system: ERCC2; conditions: read-out: apparent Kd, compound concentrations: 100 nM and 1000 nM (sheet 'Samples'), n = 1
# [5] = system: PIK3CD; conditions: read-out: apparent Kd, compound concentrations: 100 nM and 1000 nM (sheet 'Samples'), n = 1
# [6] = system: TGFBR2; conditions: read-out: apparent Kd, compound concentrations: 100 nM and 1000 nM (sheet 'Samples'), n = 1
# [7] = system: EPHA2; conditions: read-out: apparent Kd, compound concentrations: 100 nM and 1000 nM (sheet 'Samples'), n = 1
# [8] = system: MAPKAPK2; conditions: read-out: apparent Kd, compound concentrations: 100 nM and 1000 nM (sheet 'Samples'), n = 1
# [9] = system: NLK; conditions: read-out: apparent Kd, compound concentrations: 100 nM and 1000 nM (sheet 'Samples'), n = 1
# [10] = system: PDGFRB; conditions: read-out: apparent Kd, compound concentrations: 100 nM and 1000 nM (sheet 'Samples'), n = 1
# [11] = system: MAP2K1; conditions: read-out: apparent Kd, n = 1
# [12] = system: MAP2K2; conditions: read-out: apparent Kd; compound concentrations:100 nM and 1000 nM (sheet 'Samples'); n = 1
# [13] = system: EPHA5; conditions: read-out: apparent Kd, compound concentrations: 100 nM and 1000 nM (sheet 'Samples'), n = 1
# [14] = system: EPHB2; conditions: read-out: apparent Kd, compound concentrations: 100 nM and 1000 nM (sheet 'Samples'), n = 1
# [15] = system: EPHB4; conditions: read-out: apparent Kd, compound concentrations: 100 nM and 1000 nM (sheet 'Samples'), n = 1
# [16] = system: NQO1; conditions: read-out: apparent Kd, compound concentrations: 100 nM and 1000 nM (sheet 'Samples'), n = 1
# [17] = system: CSNK1D; conditions: read-out: apparent Kd, n = 1
# [18] = compound concentrations:100 nM and 1000 nM (sheet 'Samples')
compound,measurement,setting,value
CC(C)c1nc(-c2cccc(NS(=O)(=O)c3ccccc3)c2)c(-c2ccnc(Nc3ccc4c(c3)CN(C)CC4)n2)s1 [GSK1649598A],potency estimated from few doses,"[1]; compound concentrations: 100 nM and 1000 nM (sheet 'Samples'), CATDS: 1.7014993428197001E-2",579 nM
same,potency estimated from few doses,[2]; CATDS: 1.3446008257637299E-2,1320 nM
same,potency estimated from few doses,[3]; CATDS: 1.55271176192178E-2,769 nM
CN1C(=O)c2ccccc2N(C)c2nc(Nc3cnn(C4CCNCC4)c3)ncc21 [XMD-17-51],potency estimated from few doses,[4]; CATDS: 1.6840556785817699E-2,788 nM
same,potency estimated from few doses,[5]; CATDS: 3.4664155585902003E-2,111 nM
same,potency estimated from few doses,[3]; CATDS: 5.6290782434041703E-2,40.7 nM
same,potency estimated from few doses,[6]; CATDS: 1.41245865647958E-2,1610 nM
Cl.O=C1N=C(NCc2ccccn2)S/C1=C\c1ccc2ncccc2c1 [RO4874953-001],potency estimated from few doses,[4]; CATDS: 7.2588346323970404E-2,1850 nM
COc1cc(Nc2ccnc3cc(-c4ccncc4)ccc23)cc(OC)c1OC.Cl [GW494610A],potency estimated from few doses,[7]; CATDS: 2.8855283068255098E-2,577 nM
same,potency estimated from few doses,[2]; CATDS: 2.1260288667502202E-2,2030 nM
same,potency estimated from few doses,[8]; CATDS: 2.2209833673663099E-2,1620 nM
same,potency estimated from few doses,[9]; CATDS: 5.2882757998729699E-2,110 nM
same,potency estimated from few doses,[10]; CATDS: 4.8396986719482699E-2,136 nM
COc1ccccc1CNC1=NC(=O)/C(=C/c2ccc3ncccc3c2)S1 [RO4503315-000],potency estimated from few doses,[3]; CATDS: 7.1757893284069299E-2,1130 nM
CS(=O)(=O)Cc1ccc(Nc2nccc(-c3c(-c4cccc(NC(=O)C5CCCCC5)c4)nn4ncccc34)n2)cc1 [GSK350559A],potency estimated from few doses,[1]; [18],267 nM
same,potency estimated from few doses,[11]; [18],2430 nM
same,potency estimated from few doses,[12],1550 nM
COc1ccc(-n2cnc3c(N)ncnc32)cc1 [SKF-97236],potency estimated from few doses,[10]; CATDS: 0.12494680251160301,1970 nM
same,potency estimated from few doses,[5]; CATDS: 0.374681686981787,222 nM
CS(=O)(=O)CCNCc1ccc(-c2ccc3ncnc(Nc4ccc(OCc5cccc(F)c5)c(C(F)(F)F)c4)c3c2)o1 [GW576484X],potency estimated from few doses,[13]; CATDS: 6.1198720687785702E-2,1290 nM
same,potency estimated from few doses,[8]; CATDS: 5.1625153721040297E-2,1830 nM
same,potency estimated from few doses,[9]; CATDS: 4.7895996711747497E-2,2180 nM
same,potency estimated from few doses,[3]; CATDS: 9.5612553502410894E-2,618 nM
Cl.Oc1cccc(Nc2ccnc3cc(-c4ccncc4)ccc23)c1 [GW494601A],potency estimated from few doses,[7]; CATDS: 2.3824924917130601E-2,600 nM
same,potency estimated from few doses,[13]; CATDS: 3.7293479964616502E-2,113 nM
same,potency estimated from few doses,[14]; CATDS: 2.64855925277621E-2,385 nM
same,potency estimated from few doses,[15]; CATDS: 3.7673587952975797E-2,110 nM
same,potency estimated from few doses,[9]; CATDS: 1.9274779311166401E-2,1830 nM
same,potency estimated from few doses,[10]; CATDS: 1.9069305404636899E-2,1970 nM
same,potency estimated from few doses,[6]; CATDS: 0.14921911016535599,5.06 nM
O=C1N=C(NCc2cccs2)SC1Cc1ccc2ncccc2c1 (centres unmarked) [RO4629078-000],potency estimated from few doses,"[1]; compound concentrations: 100 nM and 1000 nM (sheet 'Samples'), CATDS: 7.2203356914043596E-3",1930 nM
same,potency estimated from few doses,[7]; CATDS: 1.36009605508639E-2,342 nM
same,potency estimated from few doses,[13]; CATDS: 1.5844356878219199E-2,259 nM
same,potency estimated from few doses,[14]; CATDS: 1.9892167159836899E-2,178 nM
same,potency estimated from few doses,[15]; CATDS: 2.1087498416613601E-2,162 nM
same,potency estimated from few doses,[4]; CATDS: 9.4373206529466905E-3,778 nM
same,potency estimated from few doses,[3]; CATDS: 7.4050083824812101E-3,1730 nM
NC(=O)c1cccc(Nc2nccc(Nc3cccc4[nH]ncc34)n2)c1 [GW782612X],potency estimated from few doses,[6]; CATDS: 0.37560252723777299,17 nM
Cc1ccc(O)cc1Nc1ccnc2cc(-c3ccc(CN4CCCCC4)o3)ccc12 [GW557777X],potency estimated from few doses,[7]; CATDS: 3.25409539793877E-2,18.9 nM
same,potency estimated from few doses,[13]; CATDS: 3.4723791615605203E-2,15.6 nM
same,potency estimated from few doses,[14]; CATDS: 4.4697919041746297E-2,7.87 nM
same,potency estimated from few doses,[15]; CATDS: 5.8010916452344102E-2,4.17 nM
same,potency estimated from few doses,[10]; CATDS: 1.4075910538655201E-2,735 nM
same,potency estimated from few doses,[5]; CATDS: 1.8513434924081099E-2,151 nM
Cl.Cl.Cl.c1ccc(Oc2ccc(Nc3ccnc4cc(-c5ccc(CN6CCNCC6)o5)ccc34)cc2)nc1.c1ccc(Oc2ccc(Nc3ccnc4cc(-c5ccc(CN6CCNCC6)o5)ccc34)cc2)nc1 [GW567142A],potency estimated from few doses,[16]; CATDS: 1.8216900253795E-2,1580 nM
COc1ccc(Nc2nccc(N3CCC(NC(=O)Nc4ccc5c(c4)OCO5)C3)n2)cc1 (centres unmarked) [GSK1379745A],potency estimated from few doses,"[17]; compound concentrations: 100 nM and 1000 nM (sheet 'Samples'), CATDS: 3.4846409929325597E-2",2080 nM
same,potency estimated from few doses,"[11]; compound concentrations: 100 nM and 1000 nM (sheet 'Samples'), CATDS: 3.9281553351087697E-2",1560 nM
same,potency estimated from few doses,[16]; CATDS: 4.3711719751433897E-2,1250 nM
same,potency estimated from few doses,[3]; CATDS: 4.1153987901417902E-2,1410 nM
Nc1nc(-c2cccnc2)c(-c2ccnc3ccccc23)s1 [GW684083X],potency estimated from few doses,[17]; [18],2190 nM
